Results: PubChem BioAssay (NCATS)
Records with an inconclusive call do not appear. Unmarked numbers belong to inactive results. Activity calls are given as the source filed them. The call rests on the fitted dose curve; in most records, active means well fitted cell-killing curve with a large enough effect; inconclusive means small, poorly fitted or top-dose-only effect, or effect the other way; inactive means no such curve, though single readings can be large or run the other way.

Experiment: Quantitative High-Throughput drug screen in 47 multiple myeloma cell lines against the NCATS MIPE library collection: FR4_PLB cell viability assay (AID 1918924; further: nearly all actives have a fitted effect of over 35% in size;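 on viability (% of DMSO control): 100% = DMSO-treated cells and 0% = wells with media only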)
Conditions: FR4_PLB myeloma cells viability, CellTiter-Glo ATP, 48 h; series mostly up to 45.8 µM; viability (% of DMSO control): at the top concentration
Outline: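 qHTS of the MIPE 4.0 collection: 500 myeloma cells/well, 48 h drug exposure at 37C in 5% CO2, then CellTiter-Glo for 5 min at room temperature before luminescence reading.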
Potency means the concentration at half of the fitted maximal effect.

Compound | viability (% of DMSO control) | Potency
CS(=O)(=O)c1ccc(C(=O)Nc2ccc(Cl)c(-c3ccccn3)c2)c(Cl)c1 | 107% | 
O=c1ncn2nc(Sc3ccc(F)cc3F)ccc2c1-c1c(Cl)cccc1Cl | 98.7% | 
CCN(c1ccccc1)c1cc(NC)[n+](C)c(C)n1 | 102% | 
O=C(NOC[C@H](O)CO)c1ccc(F)c(F)c1Nc1ccc(I)cc1F | 101% | 
CCc1ccc(CCOc2ccc(CC3SC(=O)NC3=O)cc2)nc1 (stereo unspecified) | 98.5% | 
O=c1[nH]c(-c2ccc(C(F)(F)F)cc2)nc2c1CSCC2 | 117% | 
CC(C)(N)C(=O)N[C@H](COCc1ccccc1)C(=O)N1CCC2(CC1)CN(S(C)(=O)=O)c1ccccc12 |  | 16.6 µM (active)
Clc1ccc(Nc2nnc(Cc3ccncc3)c3ccccc23)cc1 | 109% | 
NC(=O)c1ccc(-c2nc(-c3ccc4c(c3)OCO4)c(-c3ccccn3)[nH]2)cc1 |  | 14.8 µM (active)
CCOc1ccn(-c2ccc(F)cc2)c(=O)c1C(=O)Nc1ccc(Oc2ccnc(N)c2Cl)c(F)c1 |  | 18.7 µM (active)
CC(C)OC(=O)C1=CN(C(=O)c2ccc(F)c(F)c2)CC(C)(C)c2c1[nH]c1ccccc21 | 117% | 
COc1cccc2cc(-c3nc(C4CCC(C(=O)O)CC4)n4ncnc(N)c34)[nH]c12 (stereo unspecified) |  | 0.187 µM (active)
CC[C@@H](C)[C@H](NC(=O)[C@H](CC1CCCCC1)NC(=O)c1ccno1)C(=O)N1CCC2(CCc3ccccc32)CC1 |  | 13.2 µM (active)
Cc1cc2c(F)c(Oc3ncnn4cc(OC[C@@H](C)O)c(C)c34)ccc2[nH]1 | 141% | 
CCn1c(-c2nonc2N)nc2cnc(Oc3cccc(NC(=O)c4ccc(OCCN5CCOCC5)cc4)c3)cc21 |  | 14.8 µM (active)
Nc1cccc(S(=O)(=O)N2CCCN(S(=O)(=O)c3ccc4c(c3)OCCO4)CC2)c1 | 96.3% | 
